The supplement of paper PMC9694430

What was measured:
Test in all cases: thermal shift delta Tm vs DMSO control; higher = stronger stabilization (binding)
Details in all cases: 12.5 µM; protein concentration 2 µM
[1] = test system: LOC_OS02G45750-cb003
Procedure, shortened: (§1)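 Heating from 25°C to 95°C at 0.05°C/s, fluorescence was recorded for 19.5 μl wells of 2 μM E. coli-expressed, purified rice kinase domain in 100 mM potassium phosphate pH 7.5, 150 mM NaCl, 10% glycerol and 5 × SYPRO Orange with compound in DMSO. Boltzmann fits gave melting temperatures for this differential scanning fluorimetry assay. The shift reported is the mean of three replicates against the DMSO-only protein.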

[2] = test system: LOC_OS02G54510-cb004
Procedure, shortened: as §1

[3] = test system: LOC_OS03G04050-cb001
Procedure, shortened: as §1

[4] = test system: LOC_OS03G12390-cb001
Procedure, shortened: as §1

[5] = test system: LOC_OS03G27990-cb004
Procedure, shortened: as §1

[6] = test system: LOC_OS03G50450-cb001
Procedure, shortened: as §1

[7] = test system: LOC_OS03G50810-cb003
Procedure, shortened: as §1

[8] = test system: LOC_OS04G35114-cb001
Procedure, shortened: as §1

[9] = test system: T1, LOC_OS04G38480-cb003
T1 sequence (whole entry): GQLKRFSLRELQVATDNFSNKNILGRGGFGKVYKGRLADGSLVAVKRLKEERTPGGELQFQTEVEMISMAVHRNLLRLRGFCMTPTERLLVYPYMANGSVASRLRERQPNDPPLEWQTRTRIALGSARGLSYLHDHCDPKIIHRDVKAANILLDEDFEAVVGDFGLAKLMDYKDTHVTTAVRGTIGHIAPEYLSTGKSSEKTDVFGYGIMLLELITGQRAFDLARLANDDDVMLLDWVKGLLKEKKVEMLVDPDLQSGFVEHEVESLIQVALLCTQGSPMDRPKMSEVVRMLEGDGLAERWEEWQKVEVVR
Procedure, shortened: as §1

[10] = test system: T2, LOC_OS04G41100-cb001
T2 sequence (whole entry): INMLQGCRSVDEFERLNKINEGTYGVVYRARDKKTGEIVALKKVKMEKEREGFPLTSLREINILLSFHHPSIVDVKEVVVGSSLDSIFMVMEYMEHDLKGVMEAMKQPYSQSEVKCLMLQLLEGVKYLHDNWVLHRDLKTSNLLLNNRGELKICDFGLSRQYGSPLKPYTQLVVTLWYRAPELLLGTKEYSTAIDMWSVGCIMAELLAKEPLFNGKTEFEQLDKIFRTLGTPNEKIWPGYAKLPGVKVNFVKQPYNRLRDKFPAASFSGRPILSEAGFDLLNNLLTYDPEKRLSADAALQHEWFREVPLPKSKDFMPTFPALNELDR
Procedure, shortened: as §1

[11] = test system: LOC_OS04G57630-cb004
Procedure, shortened: as §1

[12] = test system: LOC_OS05G07850-cb002
Procedure, shortened: as §1

[13] = test system: LOC_OS05G16824-cb004
Procedure, shortened: as §1

[14] = test system: LOC_OS05G28520-cb001
Procedure, shortened: as §1

[15] = test system: LOC_OS05G30820-cb001
Procedure, shortened: as §1

[16] = test system: LOC_OS05G43570-cb004
Procedure, shortened: as §1

[17] = test system: LOC_OS06G16330-cb003
Procedure, shortened: as §1

[18] = test system: T3, LOC_OS06G22820-cb001
T3 sequence (whole entry): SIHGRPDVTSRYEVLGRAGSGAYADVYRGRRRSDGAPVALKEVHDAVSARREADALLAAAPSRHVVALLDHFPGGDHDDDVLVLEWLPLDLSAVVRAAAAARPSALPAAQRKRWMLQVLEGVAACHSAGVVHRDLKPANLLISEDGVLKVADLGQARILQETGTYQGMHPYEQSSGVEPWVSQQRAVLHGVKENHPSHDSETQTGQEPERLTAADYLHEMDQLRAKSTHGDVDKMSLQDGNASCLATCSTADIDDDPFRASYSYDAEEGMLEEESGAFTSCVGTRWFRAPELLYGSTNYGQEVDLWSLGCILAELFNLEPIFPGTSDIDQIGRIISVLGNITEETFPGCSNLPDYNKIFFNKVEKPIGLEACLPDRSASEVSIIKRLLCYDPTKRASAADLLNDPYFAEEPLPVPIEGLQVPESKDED
Procedure, shortened: as §1

[19] = test system: LOC_OS07G06570-cb004
Procedure, shortened: as §1

[20] = test system: LOC_OS07G07230-cb001
Procedure, shortened: as §1
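Also: purified Escherichia coli-expressed rice kinase domain construct.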

Chain of LOC_OS06G16330-cb003 (as listed by the source): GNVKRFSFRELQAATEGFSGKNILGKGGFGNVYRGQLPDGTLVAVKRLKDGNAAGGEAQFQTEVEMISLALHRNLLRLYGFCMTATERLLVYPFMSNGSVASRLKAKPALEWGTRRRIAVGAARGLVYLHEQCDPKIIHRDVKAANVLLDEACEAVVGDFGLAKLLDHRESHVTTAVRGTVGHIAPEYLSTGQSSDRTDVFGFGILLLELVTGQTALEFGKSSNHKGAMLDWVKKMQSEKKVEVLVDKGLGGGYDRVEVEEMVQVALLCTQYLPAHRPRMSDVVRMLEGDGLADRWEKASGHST

In the case of `CC(C)CC(NC(=O)C(Cc1ccccc1)NC(=O)C(CCC(N)=O)NC(=O)C(Cc1ccc(O)cc1)NC(=O)C(C)NC(=O)CNC(=O)C(CCCCN)NC(=O)C(Cc1c[nH]c2ccccc12)NC(=O)C(NC(=O)C(Cc1c[nH]c2ccccc12)NC(=O)C(CCCCN)NC(=O)CNC(=O)C(CC(N)=O)NC(=O)C(CCC(=O)O)NC(=O)C(Cc1c[nH]c2ccccc12)NC(=O)C(NC(=O)C(Cc1c[nH]c2ccccc12)NC(=O)C(CO)NC(=O)CNC(=O)C1CCCN1C(=O)C(Cc1c[nH]c2ccccc12)NC(=O)C(CCC(N)=O)NC(=O)C(Cc1ccccc1)NC(=O)CNC(=O)C(N)Cc1c[nH]cn1)C(C)O)C(C)O)C(=O)NC(CCCCN)C(=O)NCC(=O)NCC(=O)NCC(=O)NCC(=O)NC(CO)C(=O)NC(CCCNC(=N)N)C(=O)NC(CCCNC(=N)N)C(=O)NC(CCCNC(=N)N)C(=O)NC(CCCNC(=N)N)C(=O)NC(CCCNC(=N)N)C(=O)NC(CCCNC(=N)N)C(=O)NC(CCCNC(=N)N)C(=O)NC(CCCNC(=N)N)C(=O)NC(CCCNC(=N)N)C(=O)O` (stereo not given), the “thermal shift delta Tm” value [1] was 0.69 °C, the “thermal shift delta Tm” value [2] was 0.13 °C and the “thermal shift delta Tm” value [3] was 0.6 °C. The “thermal shift delta Tm” value [4] was -3.52 °C, the “thermal shift delta Tm” value [5] was -3.62 °C and the “thermal shift delta Tm” value [6] was 0.05 °C. For the same compound, the “thermal shift delta Tm” value [7] was -1.39 °C, the “thermal shift delta Tm” value [8] was 0.3 °C and the “thermal shift delta Tm” value [9] was 4.04 °C. The “thermal shift delta Tm” value [10] was 0.4 °C, the “thermal shift delta Tm” value [11] was 0.42 °C and the “thermal shift delta Tm” value [12] was 3.56 °C. The “thermal shift delta Tm” value [13] was 2.71 °C, the “thermal shift delta Tm” value [14] was 0.07 °C and the “thermal shift delta Tm” value [15] was 0.42 °C. For the same compound, the “thermal shift delta Tm” value [16] was 1.33 °C, the “thermal shift delta Tm” value [17] was 0.39 °C and the “thermal shift delta Tm” value [18] was 1.2 °C. The “thermal shift delta Tm” value [19] was 0.27 °C and the “thermal shift delta Tm” value [20] was 0.04 °C.
`Cc1[nH]c(/C=C2\C(=O)Nc3ccc(S(=O)(=O)Cc4c(Cl)cccc4Cl)cc32)c(C)c1C(=O)N1CCC[C@@H]1CN1CCCC1` was tested, and the “thermal shift delta Tm” value [1] was 0 °C, the “thermal shift delta Tm” value [2] was 0.51 °C and the “thermal shift delta Tm” value [3] was 0.3 °C. The “thermal shift delta Tm” value [4] was 4.07 °C, the “thermal shift delta Tm” value [5] was 0.43 °C and the “thermal shift delta Tm” value [6] was 0.47 °C. The “thermal shift delta Tm” value [7] was 0 °C, the “thermal shift delta Tm” value [8] was 7.26 °C and the “thermal shift delta Tm” value [9] was 2.55 °C. The “thermal shift delta Tm” value [10] was 0.74 °C, the “thermal shift delta Tm” value [11] was 2.32 °C and the “thermal shift delta Tm” value [12] was 10.3 °C. The “thermal shift delta Tm” value [13] was 0 °C, the “thermal shift delta Tm” value [14] was 0.75 °C and the “thermal shift delta Tm” value [15] was 0.48 °C. For the same compound, the “thermal shift delta Tm” value [16] was 0.55 °C, the “thermal shift delta Tm” value [17] was 6.03 °C and the “thermal shift delta Tm” value [18] was 0.86 °C. The “thermal shift delta Tm” value [19] was 0.77 °C and the “thermal shift delta Tm” value [20] was 0.98 °C.
`Cc1ccc(NC(=O)c2ccc(CN3CCN(C)CC3)cc2)cc1Nc1nccc(-c2cccnc2)n1` [Imatinib (STI571)] was tested, and the “thermal shift delta Tm” value [1] was 1.17 °C, the “thermal shift delta Tm” value [2] was 0.22 °C and the “thermal shift delta Tm” value [3] was 0.47 °C. The “thermal shift delta Tm” value [4] was -0.05 °C, the “thermal shift delta Tm” value [5] was 0.26 °C and the “thermal shift delta Tm” value [6] was 0.4 °C. For the same compound, the “thermal shift delta Tm” value [7] was 0.42 °C, the “thermal shift delta Tm” value [8] was 0.92 °C and the “thermal shift delta Tm” value [9] was 0.88 °C. The “thermal shift delta Tm” value [10] was 0.5 °C, the “thermal shift delta Tm” value [11] was 0.39 °C and the “thermal shift delta Tm” value [12] was 2.43 °C. For the same compound, the “thermal shift delta Tm” value [13] was -0.13 °C, the “thermal shift delta Tm” value [14] was 0.71 °C and the “thermal shift delta Tm” value [15] was 0.5 °C. For the same compound, the “thermal shift delta Tm” value [16] was 0.23 °C, the “thermal shift delta Tm” value [17] was 0.3 °C and the “thermal shift delta Tm” value [18] was 0.22 °C. For the same compound, the “thermal shift delta Tm” value [19] was 1.37 °C and the “thermal shift delta Tm” value [20] was 0.97 °C.
